# Test results taken from the supplement of paper PMC6555819.
# Columns and labels:
# Test in all cases: PBM binding z-score (relative to random genomic background probes); higher = stronger binding; sequences stand for … in GC…GCGATTGACAGCGTAGAATGAAGG
# [1] = system: FXR:RXRa (NR concentration 270 nM, RXRa partner concentration 90 nM)
# Outline: (§1)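 The probes on custom Agilent 4×180K protein-binding microarrays were double-stranded, with 34-nt variable regions bearing direct-repeat seeds, single-nucleotide variants, half-site ablations and random human genomic background sequences. Incubation lasted 1 h with ligand-free nuclear receptor dimers in PBS pH 7.4, 2% milk, 0.02% Triton X-100, 1 mM DTT, 0.2 mg/mL BSA and 0.4 mg/ml salmon testes DNA. Antibodies against each partner (one per run) detected bound dimers, and fluorescence scans were regression-normalized. Binding z-scores take the random background probes as reference.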
# [2] = system: LXRa:RXRa (NR concentration 270 nM, RXRa partner concentration 90 nM)
# Outline: as §1
# [3] = system: LXRa homodimer (NR concentration 270 nM)
# Outline: as §1
# [4] = system: LXRb:RXRa (NR concentration 270 nM, RXRa partner concentration 90 nM)
# Outline: as §1
# [5] = system: LXRb homodimer (NR concentration 270 nM)
# Outline: as §1
# [6] = system: PPARa:RXRa (NR concentration 270 nM, RXRa partner concentration 90 nM)
# Outline: as §1
# [7] = system: PPARg:RXRa (NR concentration 180 nM, RXRa partner concentration 90 nM)
# Outline: as §1
# [8] = system: PPARg:RXRa 270nM:90nM, anti-RXR (NR concentration 270 nM, RXRa partner concentration 90 nM)
# Outline: as §1
# [9] = system: PPARg:RXRa 30nM:10nM, anti-RXR (NR concentration 30 nM, RXRa partner concentration 10 nM)
# Outline: as §1
# [10] = system: PPARg:RXRa 90nM:30nM, anti-RXR (NR concentration 90 nM, RXRa partner concentration 30 nM)
# Outline: as §1
# [11] = system: PPARg:RXRa DBDmut IVT, anti-RXR (DBD mutation: RXRa K156A/R161A, NR concentration 270 nM, RXRa partner concentration 90 nM)
# Outline: as §1
# [12] = system: PPARg:RXRa IVT, anti-PPARg (NR concentration 270 nM, RXRa partner concentration 90 nM)
# Outline: as §1
# [13] = system: PPARg DBDmut:RXRa IVT, anti-PPARg (DBD mutation: PPARg1 K132A/R137A, NR concentration 270 nM, RXRa partner concentration 90 nM)
# Outline: as §1
# [14] = system: PPARg DBDmut IVT, anti-PPARg (DBD mutation: PPARg1 K132A/R137A, NR concentration 270 nM)
# Outline: as §1
# [15] = system: PPARg homodimer (NR concentration 180 nM)
# Outline: as §1
# [16] = system: PXR:RXRa (NR concentration 270 nM, RXRa partner concentration 90 nM)
# Outline: as §1
# [17] = system: PXR homodimer (NR concentration 270 nM)
# Outline: as §1
# [18] = system: RARa:RXR (NR concentration 270 nM, RXRa partner concentration 90 nM)
# Outline: as §1
# [19] = system: RARa homodimer (NR concentration 270 nM)
# Outline: as §1
# [20] = system: RARb:RXRa (NR concentration 270 nM, RXRa partner concentration 90 nM)
# Outline: as §1
Sequence,PBM binding z-score [1],PBM binding z-score [2],PBM binding z-score [3],PBM binding z-score [4],PBM binding z-score [5],PBM binding z-score [6],PBM binding z-score [7],PBM binding z-score [8],PBM binding z-score [9],PBM binding z-score [10],PBM binding z-score [11],PBM binding z-score [12],PBM binding z-score [13],PBM binding z-score [14],PBM binding z-score [15],PBM binding z-score [16],PBM binding z-score [17],PBM binding z-score [18],PBM binding z-score [19],PBM binding z-score [20]
TTACCAAGGTGAGCTGAGGTCGTAGATCCAACTC,2.54,0.614,-0.687,0.401,-1.29,1.78,0.268,0.85,-0.191,0.588,0.925,1.67,-0.714,-0.674,-0.332,4.2,-0.58,2.1,-0.84,1.85
TTACCAAGGTGAGATGAGGTCGTTGATCCAACTC,1.78,1.68,-0.0824,1.1,-0.44,2.03,0.772,1.32,0.775,1.01,1.15,2.16,-0.0123,0.496,0.827,5.21,0.58,2.44,0.0224,1.83
CCTTACAGGTCACTGACAGGTTATAGCATTTGGA,6.15,4.93,2.19,3.88,0.942,5.23,4.78,4.44,2.1,3.27,4.62,4.34,1.33,1.38,3.27,3.86,0.606,4.73,2.15,4.67
CCAACTGGGCCATCAGGTCATTGATATCAACGTT,1.54,0.836,0.987,1.56,-0.441,2.73,2.9,3.63,1.38,3.04,5.15,4.92,-0.74,0.0786,1.32,1.59,0.906,1.67,0.182,2.05
CCAGACAGGTGAAAGGTAACTCAATCTGGTACGC,0.545,0.735,-0.0709,1.09,-0.161,3.43,5.5,6.13,3.94,5.99,2.13,2.83,-0.064,-0.205,1.32,1.09,0.164,2.31,0.578,1.11
TCGAGTACGTTACCAATGGGGCATTCAGCTTTCT,-0.0711,-0.26,-0.435,0.321,-0.0116,0.16,-0.0505,0.394,1.32,0.788,0.846,-0.201,-0.329,-0.495,-0.459,0.154,-0.778,0.193,-0.477,0.0471
GGCACGAGGGCAAGTTGATAGCAGAGTTTGATGG,0.802,0.399,-0.191,0.444,-0.697,1.23,0.838,0.927,-0.291,0.52,2.14,1.32,-0.405,-1.03,0.282,1.01,0.171,0.665,-0.327,2.59
CAAACTAGGTGAAGGTCAAAGTCGGTTTGTGCCA,4.11,4.11,2.31,3.48,0.412,5.38,7.65,6.92,5.05,6.44,8.04,8.04,2.16,0.309,2.76,3.95,0.968,4.27,0.0969,3.87
CCTTCTAGGTCAATGGTCAGCTAAAGCAGCTCGC,3.17,2.37,0.146,1.58,0.698,4.34,7.25,6.5,5.76,7.12,7.32,6.6,0.00752,0.699,2.03,0.931,-0.321,1.73,0.51,3.85
TCTTGTAGATCAAAGGTTTAGAAAGCCGAAGCCT,0.668,0.408,-0.116,0.454,-0.505,1.63,3.22,5.08,4.18,5.48,1.79,1.19,0.53,0.0845,0.307,0.16,-0.198,0.358,-0.0128,-0.0359
GTTCCAAGGTGAATAGGTCGTTGATGAGTAGGCG,1.29,0.977,-0.00758,0.642,0.0158,2.24,1.16,1.94,0.65,1.07,2.09,2.89,-0.109,0.149,1.58,1.02,0.352,2.05,0.818,2.22
CAAACTAGGTCACCGGACGGTCAAAGTCCGCATG,4.83,4.33,1.97,3.09,0.428,5.37,9.09,7.27,5.34,6.89,8.62,8.82,3.09,1.22,4.69,2.54,0.265,3.73,0.94,4.7
CCAACTGGGCCAAGGTCATTGATCAGTCAAAGCA,2.96,2.9,0.591,2.91,-0.522,4.3,4.16,4.06,1.82,3.3,4.04,4.58,-0.617,-0.824,1.58,3.11,0.914,3.22,0.0494,3.39
TTACCAAGGTGACAGGTCGTTGATGCACGCCTTG,0.924,1.02,0.111,0.582,-0.664,2.56,3.23,4.37,1.99,3.62,2.31,3.79,0.46,0.0595,1.64,0.764,0.0726,1.14,-0.207,2.05
